Assay outcomes: PubChem, several laboratories
Hits are enriched below; roughly 27% of the tested compounds scored in any of these assays.
sEH act – increases human soluble epoxide hydrolase activity. P34913. purified human sEH enzymatic activity, activator screen. activation, % at 2 µM. 91,000 tested, 0.04% active. AID 717; in the data active means activation above about 37%
CYP2C19 inh – human CYP2C19 inhibition; CYP2C19 Supersomes, luciferin-H EGE luminescence, 30 min; inhibition, % at 5 µM; 96,000 tested, 21% active;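 active means CYP2C19 inhibition above a set limit at 5 µM in the primary screen, cut at about 50% in these data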;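 further: plate controls were negative control wells for no effect and 2.5 mM tranylcypromine positive control for full effect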
CYP2C19 act – activators of human cytochrome P450 2C19; P33261; recombinant CYP2C19, luciferin-H EGE luminescence; stronger effect = higher value; 0 = fully inhibited enzyme, 1 = untreated enzyme; activation factor at 5 µM; 96,000 tested, under 10 active; AID 1025;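 active means activation factor of at least 2 at 5 µM in the primary screen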;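 further: 0 = wells with 2.5 mM tranylcypromine and 1 = vehicle-only wells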
CYP2C9 inh – blocks human cytochrome P450 2C9; 96,000 tested, 20% active; inhibition, % at 5 µM; P11712; CYP2C9 Supersomes, luciferin-H conversion, luminescence;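 active means blocking of liver enzyme CYP2C9 beyond about 50% at 5 µM, limit read from the data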
Target sequence (P11712 whole entry, looked up): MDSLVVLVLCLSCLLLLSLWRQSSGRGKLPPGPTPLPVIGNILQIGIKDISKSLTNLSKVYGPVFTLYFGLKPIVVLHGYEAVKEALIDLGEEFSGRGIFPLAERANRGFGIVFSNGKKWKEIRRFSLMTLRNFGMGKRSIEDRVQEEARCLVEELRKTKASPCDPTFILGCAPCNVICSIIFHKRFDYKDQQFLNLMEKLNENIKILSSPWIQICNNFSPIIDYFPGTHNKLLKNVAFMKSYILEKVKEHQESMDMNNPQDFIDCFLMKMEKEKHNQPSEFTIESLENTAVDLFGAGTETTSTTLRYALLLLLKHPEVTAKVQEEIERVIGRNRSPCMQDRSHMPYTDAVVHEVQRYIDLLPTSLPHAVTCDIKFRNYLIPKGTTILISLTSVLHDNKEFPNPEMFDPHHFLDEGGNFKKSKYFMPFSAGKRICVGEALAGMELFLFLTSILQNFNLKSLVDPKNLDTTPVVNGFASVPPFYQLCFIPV
sEH inhibitor – inhibitors of human soluble epoxide hydrolase | recombinant human sEH enzymatic activity assay | P34913 | AID 707 | 91,000 tested, 0.34% active | inhibition, % at 2 µM; in the data active means inhibition above about 80%
CYP2C9 act – activators of human CYP2C9; recombinant CYP2C9, luciferin-H conversion, luminescence; stronger effect = higher value; factor 1 = untreated enzyme, 0 = blocked; activation factor at 5 µM; 96,000 tested, 1.4% active; AID 1024;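 active means activation factor of 2 or more for CYP2C9 at a 5 µM dose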;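 further: 0 = sulfaphenazole-blocked wells and 1 = vehicle-only wells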
The depositor's hits bear a star; nt = not tested or not shown.

SMILES | sEH act | CYP2C19 inh | CYP2C19 act | CYP2C9 inh | sEH inhibitor | CYP2C9 act
O=C(CN1C(=O)c2cccc3cccc1c23)NCc1cccnc1 | 2 | 83* | 0.2 | -20 | -2 | 1.2
CCc1nc(SCC(=O)N2CCN(c3ccccc3)CC2)c2oc3ccccc3c2n1 | -3 | 11 | 0.9 | 14 | 7 | 0.9
CCC(=O)NCCc1cc2cc(C)c(C)cc2[nH]c1=O | -4 | -8 | 1.1 | -18 | 5 | 1.2
O=C(NC(Nc1ncccn1)C(=O)c1ccccc1)c1ccccc1 (stereo not given) | 1 | 78* | 0.2 | 77* | 0 | 0.2
CCOc1cc(CNc2ccccc2)cc(Br)c1OCc1ccccc1F | 6 | 30 | 0.7 | 54* | -4 | 0.5
Cc1cc(Cl)c(OCCN2C(=O)NC(C)(C)C2=O)c(Br)c1 | 0 | 98* | 0 | 14 | 0 | 0.9
COc1cccc(NC(=O)COC(=O)c2cc(S(=O)(=O)N3CCOCC3)ccc2C)c1 | -11 | 23 | 0.8 | 34 | 10 | 0.7
O=C(Nc1ccc2c(c1)OCO2)C1Cc2ccccc2CN1S(=O)(=O)c1cccs1 (stereo not given) | 3 | 56* | 0.4 | 72* | -2 | 0.3
CCOCCCNS(=O)(=O)c1ccc(OC)c(Cl)c1Cl | -1 | nt | nt | nt | 3 | nt
O=C(Cn1nc(C(F)(F)F)c2c1CCC2)N1CCN(c2ccccc2)CC1 | 13 | 89* | 0.1 | -126 | -9 | 2.3*
Cc1ccc(Cn2c(NS(=O)(=O)c3ccccc3)nc3ccccc32)cc1 | -9 | 34 | 0.7 | 64* | 10 | 0.4
COC(=O)CSc1nnc(-c2ccccc2OC)n1-c1ccc(C)cc1 | 6 | 22 | 0.8 | 20 | -7 | 0.8
Cc1ccc(C2CC(c3ccc(F)cc3)Nc3nc(N)nn32)cc1 (stereo not given) | nt | 28 | 0.7 | -16 | nt | 1.2
COCCCNC(CC(=O)Nc1ccc(OC)cc1OC)C(=O)O (stereo not given) | -2 | -21 | 1.2 | -25 | 2 | 1.3
Cc1nc2ccc(NC(=O)NCCCO)cc2s1 | -4 | -25 | 1.2 | -23 | 6 | 1.2
CCCC(=O)Nc1ccccc1-c1nnc(SC)[nH]c1=O | -10 | -8 | 1.1 | 23 | 9 | 0.8
CCOC(=O)C1CCCN(c2c(N3CCc4ccccc4C3)c(=O)c2=O)C1 (stereo not given) | -6 | 35 | 0.7 | 50 | 6 | 0.5
CCOC(=O)c1ccc(NC(=S)NCCCN2CCCCC2)cc1 | -3 | 2 | 1 | 15 | 7 | 0.9
Cc1ccc(OC(=O)COc2ccccc2)c(-n2nc3ccccc3n2)c1 | 10 | -4 | 1 | -2 | -7 | 1
N#Cc1nc(-c2ccco2)oc1NCCCn1ccnc1 | -14 | 86* | 0.1 | 84* | 17 | 0.2
CC1Oc2ccccc2N(CC(=O)NCCc2ccccc2)C1=O (stereo not given) | -8 | 94* | 0.1 | 26 | 7 | 0.7
CC(=O)Nc1ccccc1-c1nc2ccccc2nc1OCC(=O)c1ccc(Br)cc1 | 0 | 10 | 0.9 | 58* | 2 | 0.4
CCc1nc(SCc2nc3ccccc3[nH]2)c2oc3ccccc3c2n1 | -18 | 100* | 0 | 98* | 18 | 0
CC(C)=CC(=O)OCC(=O)Nc1ccc(F)cc1Cl | 1 | 63* | 0.4 | 25 | -2 | 0.8
COc1ccc(CCNc2oc(COc3ccccc3F)nc2C#N)cc1OC | -12 | 96* | 0 | 91* | 12 | 0.1
SMILES | sEH act | CYP2C19 inh | CYP2C19 act | CYP2C9 inh | sEH inhibitor | CYP2C9 act
COc1ccc(CCn2c(N)c(C(=O)NCc3ccco3)c3nc4ccccc4nc32)cc1OC | 8 | 77* | 0.2 | 56* | -10 | 0.4
COc1ccc(N/C=C\C(=O)c2ccc3c(c2)OCO3)cc1 | -10 | 27 | 0.7 | -19 | 8 | 1.2
CCOc1cc(CNc2ccc3c(c2)OCCO3)cc(Br)c1OCC(N)=O | 4 | 53* | 0.5 | 86* | 0 | 0.1
O=C(CC(C(=O)O)N1CCOCC1)Nc1ccc(Cl)cc1 (stereo not given) | 24 | -12 | 1.1 | -28 | -24 | 1.3
Cc1c(C(=O)N2CCC(C(N)=O)CC2)sc(N)c1C#N | nt | -2 | 1 | 0 | nt | 1
CCOC(=O)c1sc(N(Cc2ccccc2)C(=O)CSc2nnc(C3CC3)n2N)nc1C | nt | 62* | 0.4 | 99* | nt | 0
OCCN(CCO)c1ncnc2c1oc1ccc(Br)cc12 | -3 | -9 | 1.1 | 25 | 2 | 0.7
Nc1nc(-c2nc3ccccc3[nH]2)cs1 | 21 | 41 | 0.6 | 20 | -21 | 0.8
CCCCN(CC)c1nc(N)c(C#N)c(CC#N)c1C#N | -10 | 64* | 0.4 | 85* | 9 | 0.1
C(=C\c1ccccc1)/CSc1nnc(-c2cccnc2)o1 | 7 | 55* | 0.4 | 16 | -7 | 0.8
Cc1ccc(NC(=O)c2ccc(OC(=O)c3cc4ccccc4o3)cc2)cc1 | 6 | 10 | 0.9 | 30 | -6 | 0.7
CCOC(=O)C1CCN(C(=O)Nc2ccc3nc(C)c(C)nc3c2)CC1 | -15 | 2 | 1 | 1 | 16 | 1
CC(C)(C)c1cccc(Oc2nn[nH]n2)c1 | 2 | 72* | 0.3 | -8 | 0 | 1.1
CCCCNC(=O)Cc1coc2ccc3ccccc3c12 | -7 | 64* | 0.4 | -208 | 10 | 3.1*
COCCn1nnnc1C(c1ccc(OC)cc1OC)N1CCN(c2ccccc2F)CC1 (stereo not given) | 12 | 30 | 0.7 | 19 | -13 | 0.8
COc1ccc(-c2noc(C3CCCN(C(=O)c4cccs4)C3)n2)cc1 (stereo not given) | 10 | 85* | 0.1 | 89* | -7 | 0.1
COc1ccc2oc(=O)c(-c3nc(C)cs3)cc2c1 | nt | 77* | 0.2 | 55* | nt | 0.5
O=C(CN(c1ccc(Cl)cc1)S(=O)(=O)c1ccccc1)N/N=C/c1ccco1 | -3 | 98* | 0 | 82* | 5 | 0.2
COc1cccc(CNC(=O)C2=C(C)C(=O)OC23CCC(C)CC3)c1 (stereo not given) | -27 | 91* | 0.1 | 25 | 29 | 0.7
Cc1c(N2C(=O)/C(=C3/C(=O)N(C)c4ccccc43)SC2=S)c(=O)n(-c2ccccc2)n1C | 2 | 29 | 0.7 | 35 | -1 | 0.6
COc1ccc2oc(=O)c(C(C)=O)cc2c1 | -3 | 10 | 0.9 | 4 | 2 | 1
CCC(=O)Nc1cc(Cl)ccc1N1CCN(C(=O)CC)CC1 | 6 | 30 | 0.7 | 30 | -5 | 0.7
O=C(C1CCCN(S(=O)(=O)Cc2ccccc2)C1)N1CCC(Cc2ccccc2)CC1 (stereo not given) | 8 | 97* | 0 | 85* | -7 | 0.1
COc1cccc(C2=N/C(=C\N(C)C)C(=O)O2)c1 | -3 | 63* | 0.4 | 30 | 3 | 0.7
CC1CCCC(NC(=O)COC(=O)Cc2cn3ccsc3n2)C1C (stereo not given) | 3 | 33 | 0.7 | 22 | -5 | 0.8
SMILES | sEH act | CYP2C19 inh | CYP2C19 act | CYP2C9 inh | sEH inhibitor | CYP2C9 act
c1ccc2[nH]c(SCc3cscn3)nc2c1 | 7 | 91* | 0.1 | 23 | -8 | 0.8
O=C(NCc1nc2ccccc2[nH]1)c1ccc(Cl)c(S(=O)(=O)N2CCCC2)c1 | -10 | 65* | 0.3 | 45 | 8 | 0.5
CCc1nnc(NCC(=O)N2CCc3ccccc32)s1 | 12 | 48 | 0.5 | 60* | -11 | 0.4
O=C(OCn1nnc2ccccc2c1=O)c1cn(-c2ccccc2)nc1-c1cccnc1 | 2 | 11 | 0.9 | 35 | -3 | 0.7
O=C1N(CC(=O)N2CCc3ccccc32)CCN1Cc1ccccc1Cl | -3 | 25 | 0.7 | -204 | 2 | 3*
COc1cccc(CN(Cc2cccnc2)S(=O)(=O)c2ccc(-n3cnnn3)c(C)c2)c1 | -13 | 60* | 0.4 | 17 | 13 | 0.8
